Molecules are shown by their SMILES. Active and inactive are the calls of the source.

Assay [1] is described as follows: optical density shifts of acrAB sulA E. coli – strain DRC41, OD650, 48 h, E. coli filamentation inducer project, primary screen (AID 1152).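 Also: E. coli MC1000 strain DRC41 lacking acrAB efflux pump and sulA.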 As to conditions: higher = more signal, called active from +8 up or from −8 down.
A short description of assay [2]: probe aLefty1 binding on compound microarray – biochemical, small-molecule microarray, 635/667 nm fluorescence, primary screen (AID 1153).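 Also: score merges spot fluorescence with signal-to-noise ratio from the scanned slide images.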 The conditions noted are these: higher = more signal.
Assay [3] is described as follows: plasmodial surface anion channel blockers, osmotic lysis – cell-based, P. falciparum Indochina, OD700, 1 h, primary screen (AID 1154). As to conditions: P. falciparum Indochina infected RBC osmotic lysis, higher = more signal, called active from +8 up or from −8 down.
Assay [4] in a line: plasmodial surface anion channel blockers, osmotic lysis – cell-based, P. falciparum Indochina, OD700, 2 h, primary screen (AID 1155).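 Also: lysis reports solute entry through the parasite surface anion channel PSAC.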 The conditions noted are these: P. falciparum Indochina infected erythrocytes, higher = more signal, called active from +8 up or from −8 down.
Assay [5] in a line: changes in parasitized red cell lysis, either direction – P. falciparum Indochina, OD700, 3 h, PSAC antagonist project, primary screen (AID 1156). As to conditions: P. falciparum-infected erythrocytes, osmotic lysis, higher = more signal, called active from +8 up or from −8 down.
Assay [6] in a line: plasmodial surface anion channel blockers, osmotic lysis – cell-based, P. falciparum Indochina, OD700, 18 h, primary screen (AID 1157). The conditions noted are these: P. falciparum Indochina infected erythrocytes, osmotic lysis OD700, 18 h; higher = more signal, called active from +8 up or from −8 down.
Assay [7] can be described thus: S6 kinase pathway phospho-S6 level changes – cell-based, A549, cytoblot, luminescence, serum-stimulated, primary screen (AID 1158).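 Also: serum-stimulated A549 lung adenocarcinoma cells; signal is phosphorylated S6 detected by cytoblot immunostaining with HRP secondary.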 As to conditions: 5 h, higher = more signal.
The target of assay [8] is NADPH oxidase 2 (Homo sapiens) (UniProt P04839). Description: compounds shifting NOX2 Amplex Red fluorescence – cell-based, HEK293-NOX2, PMA-stimulated, NOX inhibitor project, primary screen (AID 1159). Also: test concentration not given here. As to conditions: 45 min, higher = more signal, called active from +8 up or from −8 down.
Sequence of NADPH oxidase 2 (Homo sapiens) (P04839 whole entry, looked up): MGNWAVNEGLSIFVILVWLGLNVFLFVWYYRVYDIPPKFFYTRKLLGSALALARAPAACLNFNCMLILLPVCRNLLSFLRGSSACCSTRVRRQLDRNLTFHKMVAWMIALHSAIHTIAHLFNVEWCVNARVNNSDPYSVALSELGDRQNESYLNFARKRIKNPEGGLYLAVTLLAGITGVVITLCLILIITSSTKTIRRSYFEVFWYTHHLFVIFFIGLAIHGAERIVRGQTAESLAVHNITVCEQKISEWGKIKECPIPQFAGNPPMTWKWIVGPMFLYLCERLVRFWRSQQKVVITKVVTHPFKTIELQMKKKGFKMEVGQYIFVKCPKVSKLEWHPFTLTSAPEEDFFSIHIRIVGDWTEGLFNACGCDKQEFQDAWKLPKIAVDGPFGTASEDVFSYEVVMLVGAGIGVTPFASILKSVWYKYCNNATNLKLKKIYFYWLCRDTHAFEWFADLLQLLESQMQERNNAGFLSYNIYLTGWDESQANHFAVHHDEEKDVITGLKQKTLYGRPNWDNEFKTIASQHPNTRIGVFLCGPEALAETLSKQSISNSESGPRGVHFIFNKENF
The target of assay [9] is NADPH oxidase 4 (Homo sapiens) (UniProt Q9NPH5). Description: compounds shifting NOX4 Amplex Red fluorescence – cell-based, HEK293-NOX4, tetracycline-induced, NOX inhibitor project, primary screen (AID 1160). The conditions noted are these: HEK293-NOX4, Amplex Red H2O2 fluorescence, 45 min; higher = more signal, called active from +8 up or from −8 down.
Sequence of NADPH oxidase 4 (Homo sapiens) (Q9NPH5 whole entry, looked up): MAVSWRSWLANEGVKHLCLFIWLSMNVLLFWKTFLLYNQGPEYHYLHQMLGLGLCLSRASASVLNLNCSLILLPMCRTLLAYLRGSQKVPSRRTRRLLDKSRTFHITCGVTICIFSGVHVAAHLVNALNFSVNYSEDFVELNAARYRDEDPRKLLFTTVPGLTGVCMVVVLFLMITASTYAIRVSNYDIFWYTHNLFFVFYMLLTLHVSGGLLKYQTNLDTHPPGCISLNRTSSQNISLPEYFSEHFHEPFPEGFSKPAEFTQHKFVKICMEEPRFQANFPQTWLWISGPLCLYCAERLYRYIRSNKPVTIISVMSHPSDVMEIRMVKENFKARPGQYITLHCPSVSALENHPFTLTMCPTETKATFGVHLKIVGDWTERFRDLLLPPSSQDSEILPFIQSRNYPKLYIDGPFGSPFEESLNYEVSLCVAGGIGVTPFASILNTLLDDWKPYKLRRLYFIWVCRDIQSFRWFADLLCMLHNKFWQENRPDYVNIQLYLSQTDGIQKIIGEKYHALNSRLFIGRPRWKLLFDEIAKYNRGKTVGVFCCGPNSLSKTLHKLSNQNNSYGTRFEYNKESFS
The target in assay [10] is NADPH oxidase 5 (Homo sapiens) (UniProt Q96PH1). The experiment in a line: compounds shifting NOX5 Amplex Red fluorescence – cell-based, HEK293-NOX5, NOX inhibitor project, primary screen (AID 1161). The conditions noted are these: HEK293-NOX5, ionomycin, 45 min, higher = more signal.
Sequence of NADPH oxidase 5 (Homo sapiens) (Q96PH1 whole entry, looked up): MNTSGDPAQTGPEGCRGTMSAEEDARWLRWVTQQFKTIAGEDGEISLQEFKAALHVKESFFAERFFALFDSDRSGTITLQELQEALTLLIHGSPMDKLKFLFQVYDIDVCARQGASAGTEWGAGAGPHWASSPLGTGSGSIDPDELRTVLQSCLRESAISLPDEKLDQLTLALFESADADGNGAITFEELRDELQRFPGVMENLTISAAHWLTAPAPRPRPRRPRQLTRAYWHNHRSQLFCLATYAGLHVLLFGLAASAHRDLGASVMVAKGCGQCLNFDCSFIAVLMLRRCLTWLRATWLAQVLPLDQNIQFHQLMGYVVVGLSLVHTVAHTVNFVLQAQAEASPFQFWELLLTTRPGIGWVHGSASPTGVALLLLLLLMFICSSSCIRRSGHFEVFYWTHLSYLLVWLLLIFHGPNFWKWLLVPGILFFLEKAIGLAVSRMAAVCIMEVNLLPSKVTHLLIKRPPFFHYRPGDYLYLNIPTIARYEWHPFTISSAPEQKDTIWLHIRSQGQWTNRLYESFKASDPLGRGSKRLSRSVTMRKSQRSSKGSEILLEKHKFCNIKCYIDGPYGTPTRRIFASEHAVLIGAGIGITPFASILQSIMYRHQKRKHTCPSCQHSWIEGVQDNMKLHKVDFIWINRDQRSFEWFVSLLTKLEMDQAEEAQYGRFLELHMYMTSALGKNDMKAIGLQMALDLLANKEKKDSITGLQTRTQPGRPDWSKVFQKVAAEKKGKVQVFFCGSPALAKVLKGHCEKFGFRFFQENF

With `COCCOC(=O)N1C(=O)[C@@]2(c3cc(C#CCNC(N)=O)ccc31)[C@H](c1ccc(O)cc1)N1[C@H](c3ccccc3)[C@H](c3ccccc3)OC(=O)[C@H]1[C@@H]2C(=O)Nc1nc2ccccc2s1`, the z-score in assay [1] was 3.62 (inactive); in assay [3], 1.13 (inactive); in [4], -0.361 (inactive); in assay [5], 0.284 (inactive); in [6], -0.0972 (inactive); in assay [7], 2.46. The results for the z-score in assay [8], in assay [9] and in assay [10] were 0.806 (inactive), 0.969 (inactive) and 1.33, respectively. The molecule further registered a composite z-score in assay [2] of 0.144.
As for `[N-]=[N+]=NCc1ccccc1[C@H]1OC(c2ccc(OCCCO)cc2)=N[C@@]1(CCS(=O)(=O)c1ccccc1)C(=O)N1CCOCC1`, the z-score is -0.0978 (inactive) in assay [1]; 24.4 (active) in assay [3]; 9.51 (active) in assay [4]; 1.76 (inactive) in [5]; 0.885 (inactive) in assay [6]; -0.362 in [7]. For the same molecule, the z-score in assay [8] is 1.24 (inactive); in assay [9], 2.19 (inactive); in assay [10], 1.98. For the same molecule, the composite z-score in assay [2] stood at 1.08.
On to `COc1cc(CO)ccc1OC(C)=O`, for which the z-score was 1.48 (inactive) in assay [1]; -0.92 (inactive) in assay [3]; -1.73 (inactive) in [4]; -0.798 (inactive) in [5]; -2.47 (inactive) in [6]; 1.03 in assay [7]. Further, the z-score is -4.55 (inactive) in assay [8], -1.36 (inactive) in assay [9] and -0.667 in [10]. For the same molecule, the composite z-score in assay [2] was -0.157.
With `[N-]=[N+]=NCc1ccccc1[C@@H]1OC(c2ccc(OCCCO)cc2)=N[C@]1(Cc1ccccc1N=[N+]=[N-])C(=O)NCc1ccccc1`, the z-score was -2.95 (inactive) in assay [1]; 21.8 (active) in assay [3]; 4.97 (inactive) in [4]; 3.79 (inactive) in assay [5]; 1.33 (inactive) in assay [6]; -0.33 in assay [7]. The z-score is -0.654 (inactive) in assay [8], 0.0734 (inactive) in assay [9] and 0.235 in [10]. In assay [2], the composite z-score came to 0.639.
With `C=CCOC(=O)[C@H]1[C@@H]2C(=O)O[C@@H](c3ccccc3)[C@@H](c3ccccc3)N2[C@@H](c2ccc(OCCOC(=O)[C@@H]3C[C@@H]4C(=O)N5CCC[C@H]5C(=O)N4[C@@H]3c3ccc(O)cc3)cc2)[C@]12C(=O)Nc1ccccc12`, the z-score was 0.891 (inactive) in [1]; 2.72 (inactive) in assay [3]; 1.04 (inactive) in [4]; 2.96 (inactive) in assay [5]; 0.668 (inactive) in assay [6]; 0.193 in [7]. Further, the z-score is 1.64 (inactive) in assay [8], 1.21 (inactive) in assay [9] and 1.57 in assay [10]. In assay [2], this molecule showed a composite z-score of 0.137.
Consider `COC(=O)C[C@H]1O[C@]2(C(=O)N(Cc3ccccc3)c3ccc(NC(C)=O)cc32)[C@@H](C)[C@@H]1[Si](C)(C)c1ccc(OC)cc1`, for which the z-score in [1] was -0.202 (inactive); in [3], 2.19 (inactive); in [4], 0.984 (inactive); in assay [5], 0.659 (inactive); in assay [6], 0.304 (inactive); in assay [7], 0.186. The z-score in assay [8] was -0.0156 (inactive); in [9], 0.288 (inactive); in assay [10] it was 2.89. Besides, the composite z-score in [2] was -0.179.
Take `O=c1cccc(C=Cc2ccccc2)o1`: the z-score was 0.465 (inactive) in assay [1]; 2.92 (inactive) in [3]; 0.88 (inactive) in [4]; 0.488 (inactive) in [5]; 0.931 (inactive) in assay [6]; -0.39 in assay [7]. The z-score in [8] is 0.165 (inactive); in assay [9] it was -0.562 (inactive); in [10], -0.0341. The composite z-score in assay [2] was -0.29.
For `NC(=O)NCC#Cc1ccc2c(c1)[C@]1(C(=O)N2)[C@H](C(=O)NC[C@H](O)c2ccccc2)[C@H]2C(=O)O[C@H](c3ccccc3)[C@H](c3ccccc3)N2[C@@H]1c1ccc(O)cc1`, the z-score in assay [1] was -0.765 (inactive); in [3], 0.397 (inactive); in assay [4], -0.0004 (inactive); in assay [5] it was 2.63 (inactive); in assay [6] it was -0.048 (inactive); in [7], -0.0546. Also, the z-score in [8] was 1.3 (inactive); in [9], 0.02 (inactive); in assay [10], 0.404. The composite z-score in [2] is -0.149.
As to `CCOC(=O)C1=CC[C@@H](c2ccccc2)N(S(=O)(=O)c2ccc(C)cc2)[C@H]1C(=O)OCC`, the z-score in assay [1] was -0.488 (inactive); in assay [3], 3.81 (inactive); in assay [4], 1.17 (inactive); in assay [5], -0.54 (inactive); in assay [6], 0.583 (inactive); in [7], -0.338. The z-score in assay [8] is 0.439 (inactive); in [9], -1.45 (inactive); in assay [10], -0.75. The same molecule gave a composite z-score in [2] of 0.632.
Turning to `C[C@]1(C(=O)NCc2ccccc2)c2ccccc2C(=O)N(Cc2cc(F)cc(C(F)(F)F)c2)[C@H]1c1ccc(CO)cc1`, the z-score in [1] was 0.537 (inactive); in [3] it was 5.2 (inactive); in [4] it was 1.01 (inactive); in assay [5], 1.12 (inactive); in [6] it was 0.38 (inactive); in assay [7], -0.239. Further, the z-score was -1.29 (inactive) in [8], 0.26 (inactive) in [9] and -0.151 in assay [10]. This molecule came in with a composite z-score in assay [2] of -0.101.

For the origin of these results see PubChem BioAssay.
